These results are taken from publication PMC12820563, “FoxP3 forms a head-to-head dimer in vivo and stabilizes its multimerization on adjacent microsatellites”.

Over roughly 16,000 sequences, “rpm ratio (pull-down/input)” has its median near 0.94; the highest 2% begin near 1.7. The sample holds the highest values, similar sequences and a random draw of the others, so the mix is not that of the screen.

The assay addresses T1, MBP-FoxP1dN (Mus musculus, UniProt P58462 326-579).
T1 sequence: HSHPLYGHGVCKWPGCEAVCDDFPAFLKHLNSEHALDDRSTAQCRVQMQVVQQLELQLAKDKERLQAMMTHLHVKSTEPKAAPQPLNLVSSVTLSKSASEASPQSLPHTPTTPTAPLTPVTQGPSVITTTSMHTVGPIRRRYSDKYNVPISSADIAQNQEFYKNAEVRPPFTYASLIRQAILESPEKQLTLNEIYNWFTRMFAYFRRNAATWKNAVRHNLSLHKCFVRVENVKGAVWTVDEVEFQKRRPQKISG
Description: PD-seq (MBP pull-down with sequencing); 20 mM Tris-HCl pH 7.5, 100 mM NaCl, 1.5 mM MgCl2, 0.4 uM protein, 0.1 uM dsDNA library, 30 min, room temperature, amylose pull-down; high values mean tight binding. Particulars: protein: recombinant; tags: His6-MBP; chain copies: 2; dsDNA, one strand shown. In a few lines:
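Binding is given as reads-per-million enrichment, pull-down over input, with replicates pooled. The bait was an N-terminus-lacking mouse FoxP3 or FoxP1 fragment with a His6-MBP tag, expressed in E. coli and used at 0.4 µM with 0.1 µM Klenow-filled degenerate double-stranded DNA library for 30 min at room temperature in Tris pH 7.5 buffer with NaCl and MgCl2. Amylose resin pull-down with three washes was followed by proteinase K release, PCR barcoding and Illumina sequencing.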
“GATGATTGTTCTCCCAGCTGATGAATTTACGTCATCGAGTAAACAAATTTTCCTAATCTTTCTGTTCAAGCGCCATCTAC”: the binding signal was 1.45 RPM ratio (pull-down/input).

Regarding “GATGATTGTTCTCCCAGCTGATGAATTTTATTACTCGAGTAAACAAATTTTCCTAATCTTTCTGTTCAAGCGCCATCTAC”, the binding signal is 1.01 RPM ratio (pull-down/input).

As for “GATGATTGTTCTCCCAGCTGATGAATTTGCGTTGTCGAGTAAACAAATTTTCCTAATCTTTCTGTTCAAGCGCCATCTAC”, the binding signal was 1.29 RPM ratio (pull-down/input).

With “GATGATTGTTCTCCCAGCTGATGAATTTGTTTCTTCGAGTAAACAAATTTTCCTAATCTTTCTGTTCAAGCGCCATCTAC”, the binding signal was 1.7 RPM ratio (pull-down/input).

With “GATGATTGTTCTCCCAGCTGATGAATTATACAGCTCGAGTAAACAAATTTTCCTAATCTTTCTGTTCAAGCGCCATCTAC”, the binding signal was 1.03 RPM ratio (pull-down/input).

Turning to “GATGATTGTTCTCCCAGCTGATGAATTTATGTAATCGAGTAAACAAATTTTCCTAATCTTTCTGTTCAAGCGCCATCTAC”, the binding signal is 1.95 RPM ratio (pull-down/input).

Turning to “GATGATTGTTCTCCCAGCTGATGAATTATGTTGTTCGAGTAAACAAATTTTCCTAATCTTTCTGTTCAAGCGCCATCTAC”, the binding signal is 2.67 RPM ratio (pull-down/input).

For “GATGATTGTTCTCCCAGCTGATGAATTTTTTATGTCGAGTAAACAAATTTTCCTAATCTTTCTGTTCAAGCGCCATCTAC”, the binding signal is 1.04 RPM ratio (pull-down/input).

“GATGATTGTTCTCCCAGCTGATGAATTGATCTAATCGAGTAAACAAATTTTCCTAATCTTTCTGTTCAAGCGCCATCTAC”: the binding signal was 1.19 RPM ratio (pull-down/input).

On to “GATGATTGTTCTCCCAGCTGATGAATTTATTATATCGAGTAAACAAATTTTCCTAATCTTTCTGTTCAAGCGCCATCTAC”, for which the binding signal is 1.22 RPM ratio (pull-down/input).

For “GATGATTGTTCTCCCAGCTGATGAATTGCGCTAGTCGAGTAAACAAATTTTCCTAATCTTTCTGTTCAAGCGCCATCTAC”, the binding signal is 1.06 RPM ratio (pull-down/input).

Turning to “GATGATTGTTCTCCCAGCTGATGAATTTCAAATTTCGAGTAAACAAATTTTCCTAATCTTTCTGTTCAAGCGCCATCTAC”, the binding signal is 0.846 RPM ratio (pull-down/input).

For the sequence “GATGATTGTTCTCCCAGCTGATGAATTGGATGTATCGAGTAAACAAATTTTCCTAATCTTTCTGTTCAAGCGCCATCTAC”, the binding signal was 1.1 RPM ratio (pull-down/input).

In the case of “GATGATTGTTCTCCCAGCTGATGAATTTTTTTAGTCGAGTAAACAAATTTTCCTAATCTTTCTGTTCAAGCGCCATCTAC”, the binding signal is 1.05 RPM ratio (pull-down/input).

On to “GATGATTGTTCTCCCAGCTGATGAATTTTTCGCGTCGAGTAAACAAATTTTCCTAATCTTTCTGTTCAAGCGCCATCTAC”, for which the binding signal is 1.01 RPM ratio (pull-down/input).

Take “GATGATTGTTCTCCCAGCTGATGAATTACCAATATCGAGTAAACAAATTTTCCTAATCTTTCTGTTCAAGCGCCATCTAC”: the binding signal was 1.79 RPM ratio (pull-down/input).

On to “GATGATTGTTCTCCCAGCTGATGAATTCATAAACTCGAGTAAACAAATTTTCCTAATCTTTCTGTTCAAGCGCCATCTAC”, for which the binding signal is 1.07 RPM ratio (pull-down/input).

Regarding “GATGATTGTTCTCCCAGCTGATGAATTTATTGCATCGAGTAAACAAATTTTCCTAATCTTTCTGTTCAAGCGCCATCTAC”, the binding signal is 1.62 RPM ratio (pull-down/input).

With “GATGATTGTTCTCCCAGCTGATGAATTAACAATATCGAGTAAACAAATTTTCCTAATCTTTCTGTTCAAGCGCCATCTAC”, the binding signal is 1.87 RPM ratio (pull-down/input).

Consider “GATGATTGTTCTCCCAGCTGATGAATTTTCTAGCTCGAGTAAACAAATTTTCCTAATCTTTCTGTTCAAGCGCCATCTAC”, for which the binding signal is 0.887 RPM ratio (pull-down/input).

“GATGATTGTTCTCCCAGCTGATGAATTGGGGACCTCGAGTAAACAAATTTTCCTAATCTTTCTGTTCAAGCGCCATCTAC”: the binding signal is 0.742 RPM ratio (pull-down/input).

Turning to “GATGATTGTTCTCCCAGCTGATGAATTAGATTGCTCGAGTAAACAAATTTTCCTAATCTTTCTGTTCAAGCGCCATCTAC”, the binding signal was 0.987 RPM ratio (pull-down/input).

For the sequence “GATGATTGTTCTCCCAGCTGATGAATTAAAGGAATCGAGTAAACAAATTTTCCTAATCTTTCTGTTCAAGCGCCATCTAC”, the binding signal is 0.934 RPM ratio (pull-down/input).

On to “GATGATTGTTCTCCCAGCTGATGAATTACTGACCTCGAGTAAACAAATTTTCCTAATCTTTCTGTTCAAGCGCCATCTAC”, for which the binding signal was 0.91 RPM ratio (pull-down/input).

On to “GATGATTGTTCTCCCAGCTGATGAATTATCTATATCGAGTAAACAAATTTTCCTAATCTTTCTGTTCAAGCGCCATCTAC”, for which the binding signal is 1.14 RPM ratio (pull-down/input).

For “GATGATTGTTCTCCCAGCTGATGAATTAATTATATCGAGTAAACAAATTTTCCTAATCTTTCTGTTCAAGCGCCATCTAC”, the binding signal was 1.11 RPM ratio (pull-down/input).

As for “GATGATTGTTCTCCCAGCTGATGAATTGTCCTCCTCGAGTAAACAAATTTTCCTAATCTTTCTGTTCAAGCGCCATCTAC”, the binding signal is 1.03 RPM ratio (pull-down/input).

“GATGATTGTTCTCCCAGCTGATGAATTATCTGTATCGAGTAAACAAATTTTCCTAATCTTTCTGTTCAAGCGCCATCTAC”: the binding signal is 1.1 RPM ratio (pull-down/input).

On to “GATGATTGTTCTCCCAGCTGATGAATTTTGTCTCTCGAGTAAACAAATTTTCCTAATCTTTCTGTTCAAGCGCCATCTAC”, for which the binding signal is 0.968 RPM ratio (pull-down/input).

Take “GATGATTGTTCTCCCAGCTGATGAATTGTATATATCGAGTAAACAAATTTTCCTAATCTTTCTGTTCAAGCGCCATCTAC”: the binding signal was 1.6 RPM ratio (pull-down/input).

Regarding “GATGATTGTTCTCCCAGCTGATGAATTTTTTGGGTCGAGTAAACAAATTTTCCTAATCTTTCTGTTCAAGCGCCATCTAC”, the binding signal is 0.836 RPM ratio (pull-down/input).

Take “GATGATTGTTCTCCCAGCTGATGAATTAGTTGCATCGAGTAAACAAATTTTCCTAATCTTTCTGTTCAAGCGCCATCTAC”: the binding signal was 1.65 RPM ratio (pull-down/input).
